Source: PubChem BioAssay (EPA / NIEHS)
Results filed as inconclusive are left out. The source made the active and inactive calls. Rule for the calls: active = hit-call score of the fitted dose curve at least 0.9, where 1 is the maximum; inconclusive = response in the unintended direction; inactive = score below 0.9.

read-out: glucuronosyltransferase (UGT1A1), UGT1A1 (gene 54658); test: CLD_UGT1A1_48hr: CellzDirect (CLD) Gene Expression Assay for glucuronosyltransferase (UGT1A1) at 48 hours (AID 2283709);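 note: actives increase expression relative to DMSO so potency refers to induction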
Method: CLD_48hr is a cell-based, multiplexed-readout assay that uses hepatocyte, a human liver primary cell, with measurements taken at 48 hours after chemical dosing in a 96-well plate.CLD_UGT1A1_48hr is one of 16 assay component(s) measured or calculated from the CLD_48hr assay. It is designed to make measurements of mRNA induction, a form of inducible reporter, as detected with chemiluminescence signals by Quantitative Nuclease Protection Assay (qNPA) technology.Data from the assay component CLD_UGT1A1_48hr was analyzed at the endpoint, CLD_UGT1A1_48hr, in the positive analysis fitting direction relative to DMSO as the negative control and baseline of activity. Using a type of inducible reporter, gain-of-signal activity can be used to understand changes in the reporter gene as they relate to the gene UGT1A1. Furthermore, this assay endpoint can be referred to as a primary readout. To generalize the intended target to other relatable targets, this assay endpoint is annotated to the transferase intended target family, where subfamily is glucuronosyltransferase.
Human hepatocyte cultures were treated daily for two consecutive days with fresh dosing solutions containing appropriate concentrations of the 320 ToxCast chemicals (chemical identities were blinded to CellzDirect and other ToxCast collaborators), vehicle control (0.2% DMSO), and positive control inducers as summarized in Table 1. Due to the large number of treatment groups and chemicals examined, the ToxCast chemicals were divided into two groups (spanning two independent cultures of hepatocytes from separate donor preparations (Hu778: ToxCast plates 1 and 2; Hu776: ToxCast plates 3 and 4). Each preparation of human hepatocyte cultures was treated with respective vehicle control, medium only control, set of six positive controls/reference chemicals for the five hepatic receptor pathways, and a subset of eight of the ToxCast chemicals (indoxacarb, pyrithiobac-sodium, norflurazon, cyhalofop-butyl, methomyl, thiram, acetochlor, and propiconazole). These replicate data, coupled with internal replicates designed within the blinded ToxCast chemical library, provided additional data to evaluate interindividual differences between hepatocyte preparations and their potential impact on chemical profiles.Cell morphology and integrity were evaluated using phase-contrast microscopy as an indicator of hepatocyte cell health (Tyson & Green, 1987). Cultures for each treatment group (i.e., media, vehicle [0.2% DMSO], positive control inducers [multiple concentrations], and the ToxCast chemicals [multiple concentrations]) were observed and cell morphology was assessed relative to vehicle control cultures at each harvest time point (0, 6, 24, or 48 h). […] Images were evaluated at the conclusion of the study to assess changes in cell integrity and account for the effects of chemical exposure on uncharacteristic changes in concentration-dependent gene expression profiles. The results from these determinations of apparent cytotoxicity were annotated (yes/no) alongside the corresponding qNPA data for reference.At the conclusion of each treatment period, hepatocyte cultures (96-well) were washed with 1 volume of HBSS, lysed by addition of 25 ul ArrayPlate lysis buffer (HTG, Tucson, AZ), and 70 ul/well of Denaturation Oil, denatured by incubation at 95C for 10 min, and frozen at approximately -70C until analysis by nuclease protection assay (qNPA) (Roberts et al., 2007). For qNPA analysis, cell lysates were thawed at 50C for approximately 30 min, qNPA probes were added, and samples were incubated at 95C for 10 min to begin the detection process by denaturing the target RNA, dissociating the duplexes and secondary structure hybridization. At the conclusion of the hybridization period, S1 nuclease reagent was added to each sample to digest all nonprotected nucleotides at 50C for 60-90 min. […]

Question: Which AC50 does the source give for `COP(=O)(OC)C(O)C(Cl)(Cl)Cl` (stereo not given) here?
Answer: 0.0665 µM (active)

Question: With `CC(C1CC1)C(O)(Cn1cncn1)c1ccc(Cl)cc1` (stereo not given) as the compound, how does the outcome read?
Answer: inactive

Question: `C#CC(C)(C)NC(=O)c1cc(Cl)cc(Cl)c1` was tested. Which AC50 did it give?
Answer: 6.38 µM (active)

Question: For `CSc1nc(NC(C)C)nc(NC(C)C)n1`, which outcome is on record?
Answer: inactive

Question: Which outcome does the source give for `COP(=O)(OC)SCn1c(=O)oc2cc(Cl)cnc21` here?
Answer: inactive

Question: How did the AC50 turn out when `C#CCC1=C(C)C(OC(=O)C2C(C=C(C)C)C2(C)C)CC1=O` (stereo not given) was run?
Answer: 3.87 µM (active)

Question: For `CC(Oc1cccc(Cl)c1)C(=O)O` (stereo not given), which outcome is on record?
Answer: inactive

Question: `CCCSP(=O)(OCC)SCCC` was tested. Which outcome did it give?
Answer: inactive

Question: `CCCCOC(=O)[C@@H](C)Oc1ccc(Oc2ccc(C#N)cc2F)cc1` was tested. Which outcome did it give?
Answer: inactive

Question: Which AC50 does the source give for `CCCCSP(=O)(SCCCC)SCCCC` here?
Answer: 20 µM (active)

Question: With `CCCSP(=O)(OCC)Oc1ccc(Br)cc1Cl` (stereo not given) as the compound, how does the AC50 read?
Answer: 20 µM (active)

Question: With `COc1ccc(C(=CC(=O)N2CCOCC2)c2ccc(Cl)cc2)cc1OC` as the compound, how does the outcome read?
Answer: inactive

Question: For `CCc1cnc(C2=NC(C)(C(C)C)C(=O)N2)c(C(=O)O)c1` (stereo not given), which outcome is on record?
Answer: inactive

Question: With `CCOP(=O)(NC(C)C)Oc1ccc(SC)c(C)c1` (stereo not given) as the compound, how does the outcome read?
Answer: inactive

Question: `CC(C)N(C(=O)SCC(Cl)=C(Cl)Cl)C(C)C` was tested. Which outcome did it give?
Answer: inactive

Question: How did the outcome turn out when `CCC(=O)Nc1ccc(Cl)c(Cl)c1` was run?
Answer: inactive

Question: With `CC(C)[C@H](C(=O)O[C@H](C#N)c1cccc(Oc2ccccc2)c1)c1ccc(Cl)cc1` as the compound, how does the AC50 read?
Answer: 7.47 µM (active)

Question: `CC1=NNC(=O)N(/N=C/c2cccnc2)C1` was tested. Which outcome did it give?
Answer: inactive

Question: With `CN(C)C(=O)Nc1cccc(C(F)(F)F)c1` as the compound, how does the outcome read?
Answer: inactive

Question: For `S=C1NCCN1`, which outcome is on record?
Answer: inactive

Question: Which outcome does the source give for `CCOP(=O)(SC(C)CC)N1CCSC1=O` (stereo not given) here?
Answer: inactive

Question: With `CCCOCC(=Nc1ccc(Cl)cc1C(F)(F)F)n1ccnc1` as the compound, how does the outcome read?
Answer: inactive

Question: `CON=C(C(=O)OC)c1ccccc1CON=C(C)c1cccc(C(F)(F)F)c1` was tested. Which outcome did it give?
Answer: inactive

Question: `CCOP(=S)(OCC)Oc1cc(C)nc(C(C)C)n1` was tested. Which outcome did it give?
Answer: inactive

Question: `CCC(CC)Nc1c([N+](=O)[O-])cc(C)c(C)c1[N+](=O)[O-]` was tested. Which outcome did it give?
Answer: inactive

Question: For `C[N+]1(C)CCCCC1`, which outcome is on record?
Answer: inactive

Question: `CNc1cnn(-c2cccc(C(F)(F)F)c2)c(=O)c1Cl` was tested. Which outcome did it give?
Answer: inactive

Question: With `CCCOc1nn(C(=O)NS(=O)(=O)c2ccccc2C(=O)OC)c(=O)n1C` as the compound, how does the outcome read?
Answer: inactive

Question: How did the outcome turn out when `C[Si](Cn1cncn1)(c1ccc(F)cc1)c1ccc(F)cc1` was run?
Answer: inactive

Question: How did the AC50 turn out when `CCOP(=S)(OCC)Oc1ccc([N+](=O)[O-])cc1` was run?
Answer: 2.67 µM (active)

Question: Which outcome does the source give for `COP(=O)(OC)OC(Br)C(Cl)(Cl)Br` (stereo not given) here?
Answer: inactive

Question: Which AC50 does the source give for `CC(COc1ccc(Oc2ccccc2)cc1)Oc1ccccn1` (stereo not given) here?
Answer: 4.89 µM (active)

Question: For `CCOP(=S)(OCC)OC(Cl)C(Cl)(Cl)Cl` (stereo not given), which AC50 is on record?
Answer: 4.19 µM (active)

Question: With `CCCCN(CC)c1c([N+](=O)[O-])cc(C(F)(F)F)cc1[N+](=O)[O-]` as the compound, how does the AC50 read?
Answer: 7.05 µM (active)

Question: How did the AC50 turn out when `CCOC(=O)COc1cc(-c2nn(C)c(OC(F)F)c2Cl)c(F)cc1Cl` was run?
Answer: 6.18 µM (active)

Question: `CCOP(=S)(Oc1cnc(C(C)(C)C)nc1)OC(C)C` (stereo not given) was tested. Which AC50 did it give?
Answer: 0.439 µM (active)

Question: For `CNC(=O)ON=C(C)SC`, which outcome is on record?
Answer: inactive

Question: How did the outcome turn out when `Cc1nn(-c2cc(NS(C)(=O)=O)c(Cl)cc2Cl)c(=O)n1C(F)F` was run?
Answer: inactive

Question: `C=C(C)[C@H]1Cc2c(ccc3c2O[C@@H]2COc4cc(OC)c(OC)cc4[C@@H]2C3=O)O1` was tested. Which outcome did it give?
Answer: inactive

Question: Which outcome does the source give for `CCC(=NOC/C=C/Cl)C1=C(O)CC(C2CCOCC2)CC1=O` (stereo not given) here?
Answer: inactive
